Some test systems named below: NCI-H23 lung; NCI-H226 lung; NCI-H322M lung; HOP-62 NSCLC; NCI-H460 lung; HOP-92 NSCLC; NCI-H522 lung; A549/ATCC NSCLC; 786-0 renal; COLO 205 colon; DU-145 prostate; K-562 leukemia; MALME-3M melanoma; MDA-MB-231 breast; RXF 393 renal; SF-268 CNS; SF-295 CNS; SF-539 CNS; UACC-257 melanoma; M14 melanoma.
Common to all, as to assay: NCI-60 one-dose screen, 48 h (100 = growth as untreated, 0 = no growth, -100 = all killed)
What all share (details): 10 µM unless noted

The structures appear in SMILES notation. This is part of a sample that, as a whole, favours compounds with a hit. Of some 83,000 tested, about 20% had one in any assay.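 In brief: 96-well plates, 48 h treatment, single concentration, percent growth endpoint.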 A number with no mark means an inactive call. Calls of active or inactive are those of the source. How the source made its calls: active means growth percent below 10; inactive means the rest.

The results in this text go back to PubChem BioAssay (NCI).

Regarding `CS(=O)(=O)Nc1cccc(-c2ccc3ncnc(Nc4ccc(F)c(Cl)c4)c3c2)c1`, the growth in the assay on NCI-H23 lung is 42.6%; in the assay on NCI-H226 lung, 44.5%; in the assay on NCI-H322M lung, 15%; in the assay with HOP-62 NSCLC it was 39.8%; in the assay with NCI-H460 lung, 20%; in the assay on HOP-92 NSCLC, 34.6%. Further, the growth in the assay on NCI-H522 lung was -23.6% (active); with A549/ATCC NSCLC, 25.3%; in the assay with 786-0 renal, -6.08% (active); with COLO 205 colon, -33.3% (active); in the assay with DU-145 prostate, 28.4%; in the assay with K-562 leukemia, 11.2%. Further, the growth with MALME-3M melanoma is 31%; in the assay with MDA-MB-231 breast, -2.84% (active); in the assay with RXF 393 renal it was 23.7%; in the assay with SF-268 CNS, 38.9%; in the assay on SF-295 CNS it was 3.13% (active); in the assay with SF-539 CNS it was 25.9%. Further, the growth in the assay on UACC-257 melanoma was 49.4%; in the assay on M14 melanoma, 10.5%.
`COc1ccc(-c2nn(-c3ccc(NC(=O)Nc4cc(C(F)(F)F)cc(C(F)(F)F)c4)cc3)cc2-c2ccncc2)cc1Cl`: the growth is 8.51% (active) in the assay on NCI-H23 lung; 0.753% (active) in the assay with NCI-H226 lung; 30.9% in the assay with NCI-H322M lung; 19.5% with HOP-62 NSCLC; -2.26% (active) in the assay with NCI-H460 lung; -21.6% (active) with HOP-92 NSCLC. For the same molecule, the growth is -8.92% (active) with NCI-H522 lung; 14.6% in the assay with A549/ATCC NSCLC; 1.94% (active) in the assay on 786-0 renal; -33.4% (active) in the assay on COLO 205 colon; 30.4% in the assay on DU-145 prostate; 17.2% with K-562 leukemia. The growth in the assay with MALME-3M melanoma was 11.4%; in the assay on MDA-MB-231 breast, 8.03% (active); with RXF 393 renal it was -26.2% (active); in the assay with SF-268 CNS, 21.8%; with SF-295 CNS, 4% (active); in the assay with SF-539 CNS it was 24.6%. In addition, the growth with UACC-257 melanoma was 13.6%; with M14 melanoma, 20.6%.
On to `O=C(N/N=C1\SCC(=O)N1c1ccccc1)c1cc(-c2cc3ccccc3o2)nn1-c1ccccc1`, for which the growth in the assay with NCI-H23 lung was 44.8%; with NCI-H226 lung, 118%; in the assay with NCI-H322M lung, 102%; with HOP-62 NSCLC it was 101%; in the assay on NCI-H460 lung it was 121%; in the assay with HOP-92 NSCLC, 50.9%. Moreover, the growth is 106% with NCI-H522 lung; 110% in the assay on A549/ATCC NSCLC; 102% with 786-0 renal; 132% in the assay on COLO 205 colon; 109% in the assay on DU-145 prostate; 90.6% in the assay with K-562 leukemia. Further, the growth in the assay on MALME-3M melanoma is 94%; with MDA-MB-231 breast, 91.9%; in the assay with RXF 393 renal, 101%; in the assay with SF-268 CNS, 103%; in the assay with SF-295 CNS, 104%; with SF-539 CNS, 104%. Also, the growth in the assay with UACC-257 melanoma was 107%; in the assay on M14 melanoma it was 110%.
For `O=c1cc(Cl)[nH]c(=O)[nH]1`, the growth with NCI-H23 lung was 98.9%; in the assay on NCI-H226 lung, 97.5%; in the assay with NCI-H322M lung, 98.9%; in the assay on HOP-62 NSCLC, 83.2%; in the assay on NCI-H460 lung, 108%; in the assay on HOP-92 NSCLC it was 98.2%. Moreover, the growth with NCI-H522 lung is 67.7%; in the assay with A549/ATCC NSCLC it was 79.5%; with 786-0 renal, 101%; in the assay with COLO 205 colon it was 97.5%; in the assay with DU-145 prostate it was 107%; in the assay with K-562 leukemia, 104%. The growth in the assay with MALME-3M melanoma is 112%; in the assay on MDA-MB-231 breast, 111%; in the assay on RXF 393 renal, 101%; in the assay with SF-268 CNS it was 101%; with SF-295 CNS, 101%; in the assay on SF-539 CNS, 105%. The growth with UACC-257 melanoma was 89.1%; in the assay on M14 melanoma, 97.6%.
Consider `COc1cc(NS(C)(=O)=O)ccc1Cc1c2ccccc2nc2ccccc12`, for which the growth in the assay with NCI-H23 lung is 11.2%; with NCI-H226 lung, -17.5% (active); with NCI-H322M lung it was 75.2%; in the assay with HOP-62 NSCLC it was -13.9% (active); in the assay with NCI-H460 lung, -1.15% (active); in the assay on HOP-92 NSCLC, 21.2%. Further, the growth is 43.2% in the assay on NCI-H522 lung; -11.8% (active) in the assay with A549/ATCC NSCLC; -10.6% (active) in the assay with 786-0 renal; 29.8% in the assay on COLO 205 colon; 11% in the assay with DU-145 prostate; 18.2% with K-562 leukemia. Further, the growth with MALME-3M melanoma is 14.8%; in the assay with MDA-MB-231 breast, 53.2%; in the assay with RXF 393 renal, -13.4% (active); with SF-268 CNS it was 22.4%; in the assay on SF-295 CNS, 3.77% (active); in the assay with SF-539 CNS it was -28.5% (active). Also, the growth in the assay on UACC-257 melanoma was 25%; with M14 melanoma, 10%.
For the molecule `CN1C(=O)C2(NN=C(c3cccc4ccccc34)S2)c2ccccc21` (stereo not given), the growth in the assay on NCI-H23 lung was 50.4%; with NCI-H226 lung, 46.1%; with NCI-H322M lung, 44.4%; with HOP-62 NSCLC, 13.9%; with NCI-H460 lung, 14.6%; with HOP-92 NSCLC, -1.68% (active). In addition, the growth is 41.1% in the assay with NCI-H522 lung; 9.72% (active) in the assay with A549/ATCC NSCLC; 33.5% in the assay on 786-0 renal; 23.5% in the assay with COLO 205 colon; 50.3% in the assay with DU-145 prostate; 11.8% in the assay with K-562 leukemia. For the same molecule, the growth in the assay on MALME-3M melanoma is 63.5%; in the assay with MDA-MB-231 breast, 46%; in the assay on RXF 393 renal, 79%; with SF-268 CNS it was 37.6%; with SF-295 CNS it was 29.7%; in the assay on SF-539 CNS, 49.1%. The results for the growth in the assay on UACC-257 melanoma and in the assay with M14 melanoma were 50.6% and 17.3%, respectively.
As for `CN(C)c1ccc(/C=N/n2c(-c3cc(F)c(Cl)cc3Cl)nn(CN3CCOCC3)c2=S)cc1`, the growth is 101% in the assay on NCI-H23 lung; 97.2% in the assay on NCI-H226 lung; 94.9% in the assay on NCI-H322M lung; 87.1% in the assay with HOP-62 NSCLC; 121% with NCI-H460 lung; 75.2% in the assay on HOP-92 NSCLC. Further, the growth is 74.1% in the assay with NCI-H522 lung; 101% in the assay with A549/ATCC NSCLC; 101% with 786-0 renal; 108% with COLO 205 colon; 106% in the assay with DU-145 prostate; 82.7% in the assay with K-562 leukemia. The growth with MALME-3M melanoma is 87.6%; in the assay on MDA-MB-231 breast, 99.8%; with RXF 393 renal, 110%; in the assay with SF-268 CNS it was 119%; in the assay with SF-295 CNS it was 96.1%; in the assay on SF-539 CNS, 97.1%. For the same molecule, the figures for the growth with UACC-257 melanoma and in the assay on M14 melanoma were 91.9% and 82.6%, respectively.
In the case of `CC1(C)CC(=O)C2=C(C1)OC1=C(C(=O)CC(C)(C)C1)C2c1ccc(OCc2cn(-c3ccc(F)cc3F)nn2)cc1`, the growth is 102% in the assay on NCI-H23 lung; 88.9% in the assay with NCI-H226 lung; 105% in the assay with NCI-H322M lung; 116% with HOP-62 NSCLC; 100% in the assay with NCI-H460 lung; 107% in the assay with HOP-92 NSCLC. The growth with NCI-H522 lung is 77%; in the assay on A549/ATCC NSCLC, 84.3%; in the assay with 786-0 renal it was 120%; in the assay on COLO 205 colon, 101%; with DU-145 prostate it was 92.2%; with K-562 leukemia it was 73.8%. The growth was 89.6% in the assay on MALME-3M melanoma; 91.8% with MDA-MB-231 breast; 107% in the assay on RXF 393 renal; 84.9% in the assay on SF-268 CNS; 95.5% in the assay with SF-295 CNS; 99.8% with SF-539 CNS. In addition, the growth in the assay on UACC-257 melanoma is 83.3%; in the assay on M14 melanoma, 87.3%.
